This is a sample that favours compounds with a hit; in the whole collection about 11% have one here.
L3MBTL1 block – inhibitors of human L3MBTL1; AlphaScreen L3MBTL1–H3K9me1 peptide binding; Potency, µM (series often up to 57.1 µM), most hits filed as inhibitors; hit rate 0.66% among 230,000; Q9Y468; also: nearly all actives have a fitted effect of over 60% in size
Target sequence (Q9Y468 whole entry, looked up): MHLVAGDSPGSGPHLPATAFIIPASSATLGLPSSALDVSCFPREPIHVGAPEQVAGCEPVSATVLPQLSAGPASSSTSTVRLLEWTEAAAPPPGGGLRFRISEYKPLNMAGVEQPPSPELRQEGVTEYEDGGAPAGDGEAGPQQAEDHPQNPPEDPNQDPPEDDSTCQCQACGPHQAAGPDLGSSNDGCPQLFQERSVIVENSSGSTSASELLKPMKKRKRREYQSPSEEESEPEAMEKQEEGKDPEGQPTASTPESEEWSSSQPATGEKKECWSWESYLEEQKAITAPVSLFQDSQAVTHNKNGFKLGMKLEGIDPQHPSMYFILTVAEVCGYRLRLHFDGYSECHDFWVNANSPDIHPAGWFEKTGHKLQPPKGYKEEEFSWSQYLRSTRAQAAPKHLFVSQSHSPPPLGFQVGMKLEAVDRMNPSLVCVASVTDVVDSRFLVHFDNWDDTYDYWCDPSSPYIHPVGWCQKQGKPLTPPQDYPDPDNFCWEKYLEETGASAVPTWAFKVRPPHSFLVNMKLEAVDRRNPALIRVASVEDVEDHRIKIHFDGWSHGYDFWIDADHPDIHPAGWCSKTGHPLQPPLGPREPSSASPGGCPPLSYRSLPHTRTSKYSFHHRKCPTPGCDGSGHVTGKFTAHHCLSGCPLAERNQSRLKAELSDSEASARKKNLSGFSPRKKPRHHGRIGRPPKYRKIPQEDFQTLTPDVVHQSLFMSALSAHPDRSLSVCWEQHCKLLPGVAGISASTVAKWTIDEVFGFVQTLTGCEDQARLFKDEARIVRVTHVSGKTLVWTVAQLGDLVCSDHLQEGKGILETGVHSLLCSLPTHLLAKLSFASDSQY
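First, the protein-peptide complex forms for 30 min at room temperature (L3MBTL1 50 nM, biotinylated H3K9me1 peptide 75 nM). Next, compounds are pin-transferred and incubated 30 min. Finally, AlphaScreen beads are added and read after 30 min.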
HP1b binding inh – blocks HP1-beta chromodomain binding to methylated histone tails; AID 540317; hit rate 0.56% among 390,000; P83916; Potency, µM (series often up to 114 µM), actives largely listed as inhibitors; AlphaScreen HP1-beta / biotin-H3K9me3 peptide binding; also: nearly all actives have a fitted effect of over 70% in size
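HP1-beta protein (50 nM final) preincubated 30 min at room temperature with biotinylated H3(1-18)K9me3 peptide (50 nM) in PBS pH 7.4, 0.01% Tween-20, then compound added for 30 min. AlphaScreen streptavidin donor/nickel chelate acceptor beads (10 ug/mL final), 30 min dark, luminescence read.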
G9a inh – G9a (human) methyltransferase inhibition | G9a H3K9 monomethylation, AlphaScreen, 2 h | Potency, µM (highest dose often 102 µM), hits mostly inhibitors | hit rate 8.8% among 350,000; also: nearly all actives have a fitted effect of over 75% in size
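Chemiluminescent proximity detection of H3K9 monomethylation, read after 10 min bead incubation in the dark. Reaction: 20 nM G9a, 500 nM biotin-H3K9 peptide, 20 uM SAM cofactor, 2 h, room temperature, following 15 min enzyme-compound preincubation.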
JMJD2A Tudor – JMJD2A Tudor domain (human) inhibition; AlphaScreen JMJD2A-Tudor / H3K4me3 peptide binding; Potency, µM (titrated, usually from 114 µM), most hits filed as inhibitors; hit rate 4.4% among 390,000; AID 504339; also: nearly all actives have a fitted effect of over 50% in size
BAZ2B inh – BAZ2B (human) inhibition; AlphaScreen BAZ2B-H3K14Ac peptide displacement; hit rate 4.4% among 360,000; Potency, µM (series often up to 114 µM), usual class: inhibitors; Q9UIF8; also: nearly all actives have a fitted effect of over 60% in size
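AlphaScreen displacement: compounds (up to 110uM) incubated 30 min at room temperature with a preformed 50 nM BAZ2B/50 nM biotinylated H3K14Ac peptide complex in PBS pH 7.4 with Tween-20. Donor and acceptor beads at 10 ug/mL final added, 20 min light-protected before reading.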
Of the large screens only hits and unclear results are named; the others gave an inactive call; ! = a repeat was not active. Calls follow the shape of the dose curve; as a rule, active = well fitted inhibition curve with a large enough effect; inconclusive = small, poorly fitted or top-dose-only effect; inactive = no such curve, though single readings can be large or run the other way.

COC(=O)c1ccnc(/C=N/O)c1	L3MBTL1 block inconclusive, G9a inh inconclusive, JMJD2A Tudor 35µM, BAZ2B inh 50µM
CCN1CCN(C(=O)CCN(CC(C)C)c2nc(-c3cccs3)nc3ccccc23)CC1	none (no result: L3MBTL1 block, HP1b binding inh, G9a inh, BAZ2B inh)
O=C(CSc1cn(CCNC(=O)c2ccccc2)c2ccccc12)NCc1ccco1	G9a inh 40µM, JMJD2A Tudor inconclusive, BAZ2B inh inconclusive (no result: L3MBTL1 block)
COc1ccc(/C(C)=N/NC(=O)CNC(=O)Cc2ccccc2)c(OC)c1	none (no result: G9a inh)
O=S(=O)(NNc1ncc(C(F)(F)F)cc1Cl)c1ccccc1	HP1b binding inh inconclusive, G9a inh inconclusive, JMJD2A Tudor 0.71µM
COc1ccc2oc(=O)c(C(=O)N3CCN(C(=O)c4ccco4)CC3)cc2c1	G9a inh 17.8µM, JMJD2A Tudor 79.4µM (no result: L3MBTL1 block)
CCOC(=O)c1[nH]c2cc(OC)c(OC)cc2c1NC(=O)C(C)N1CCN(Cc2ccccc2)CC1 (stereo unspecified)	G9a inh 45µM, BAZ2B inh inconclusive (no result: L3MBTL1 block)
CCOC(=O)c1ccc(Nc2nc(C(=O)OCC)nc3ccccc23)cc1	none
Clc1cc(NCc2cccs2)ccc1N1CCOCC1	G9a inh 11.2µM, JMJD2A Tudor inconclusive, BAZ2B inh 50.1µM
Cc1cc(SCC(=O)N/N=C/c2ccc(O)c(O)c2)nc2ccccc12	L3MBTL1 block inconclusive, HP1b binding inh inconclusive, JMJD2A Tudor inconclusive, BAZ2B inh 45µM (no result: G9a inh)
Cc1cc(N(C)N)nc(NC(=O)NS(=O)(=O)c2ccccc2Cl)n1	JMJD2A Tudor 28µM, BAZ2B inh 28µM (no result: L3MBTL1 block)
O=C1N[C@@H](Cc2ccccc2)C(=O)N2CCCC12 (stereo partly specified)	none (no result: BAZ2B inh)
Cc1ccc2nc(SCC(=O)Nc3cc(C)on3)nc(=O)n2c1	none
Cc1cc(C)c2c(n1)sc1c(-c3ccccc3)c(C#N)c(N)nc12	G9a inh 7.9µM, JMJD2A Tudor inconclusive
Cc1nn(C(=O)c2ccc(Cl)cc2)c(C)c1S(=O)(=O)N1CCCCCC1	none (no result: L3MBTL1 block)
COC(=O)Cc1c(C)c2ccc3c(c2oc1=O)CN(Cc1ccc(Cl)cc1)CO3	none (no result: L3MBTL1 block)
Cc1c(NC(=O)c2ccc(N3CCC(C)CC3)c([N+](=O)[O-])c2)cccc1-c1nc2ccccc2o1	G9a inh inconclusive, BAZ2B inh inconclusive (no result: L3MBTL1 block)
COC(=O)c1ccc(CCc2cc(O)c(Br)cc2O)cc1	HP1b binding inh inconclusive, JMJD2A Tudor 2.82µM (no result: L3MBTL1 block, G9a inh, BAZ2B inh)
O=C(COC(=O)Cc1c(F)cccc1Cl)NCc1ccc2c(c1)OCO2	none (no result: G9a inh, BAZ2B inh)
COC(=O)c1c(Oc2ccc(Br)cc2)nnc(-c2ccccc2)c1-c1ccccc1	none (no result: L3MBTL1 block)
Oc1ccc2ccccc2c1CN1CCN(c2ccccc2)CC1	G9a inh inconclusive (no result: L3MBTL1 block)
N#Cc1ccc2c(c1)C[C@]1(c3ccsc3)Oc3c(c(=O)oc4ccccc34)C2O1	BAZ2B inh 13µM (no result: L3MBTL1 block, HP1b binding inh, JMJD2A Tudor)
O=C(CSc1ccc(-c2ccccn2)nn1)c1ccccc1	G9a inh inconclusive, JMJD2A Tudor 7.08µM, BAZ2B inh 3.55µM (no result: L3MBTL1 block)
Cc1ccc2nc(-c3cccc(SC4CCCCC4)c3)c(NC3CCCCC3)n2c1	none (no result: G9a inh, BAZ2B inh)
COc1ccc(S(=O)(=O)NCCc2csc3nc(-c4cccc(C)c4)nn23)cc1F	BAZ2B inh inconclusive (no result: L3MBTL1 block)
COc1ccc(Cl)c2sc(N(CCN(C)C)C(=O)C3=COCCO3)nc12	none (no result: L3MBTL1 block, G9a inh, BAZ2B inh)
Oc1cccc(-c2nc(-c3cccs3)c(-c3cccs3)[nH]2)c1	G9a inh inconclusive, JMJD2A Tudor inconclusive, BAZ2B inh 40µM (no result: L3MBTL1 block)
Cc1ccc(-c2nc(Nc3ccc(O)cc3)c3ccccc3n2)cc1	JMJD2A Tudor inconclusive (no result: L3MBTL1 block)
O=C(CSc1nnc(NC(=O)C2CC(=O)N(c3ccc(F)cc3)C2)s1)NC1CCCC1 (stereo unspecified)	G9a inh 25µM (no result: L3MBTL1 block)
CCOC(=O)c1cc(-c2ccccc2)n(CCC(=O)Nc2ccc(C(F)(F)F)cc2)c1C	none (no result: L3MBTL1 block)
Cc1ccc(-n2c(C)cc(C(=O)OCC(=O)N(CC(C)C)C3CCS(=O)(=O)C3)c2C)cc1 (stereo unspecified)	G9a inh inconclusive, JMJD2A Tudor inconclusive, BAZ2B inh inconclusive
C=CCn1c(SCC(=O)NCCOC)nc2scc(-c3ccco3)c2c1=O	G9a inh 45µM, JMJD2A Tudor 79µM, BAZ2B inh inconclusive
O=C(Nc1ccccc1)c1ccc2nc(-c3ccco3)c(-c3ccco3)nc2c1	L3MBTL1 block inconclusive, HP1b binding inh inconclusive, G9a inh inconclusive, JMJD2A Tudor 50µM

Screening data from PubChem.
